In PubChem BioAssay AID1566 (Sanford-Burnham Center for Chemical Genomics, 2009):
Among all 290,000 compounds or so, about 1,800 (0.62%) were called active. This excerpt belongs to a sample that is enriched for actives. Values without a mark were called inactive. Rule as the data show it: active = inhibition above about 50%; inactive = the rest.

Assay: NOD2 signaling inhibitors, cell-based, luminescence, uHTS, HEK293 (AID 1566)
Details: HEK293 NOD2/NF-kB luciferase reporter, at 4 µM, active compounds read high

Row | Compound | inhibition
1 | COc1ccc(NC(=O)CS(=O)(=O)c2cn(CC(=O)N3CCCC3)c3ccccc23)c(OC)c1 | -10.2%
2 | Cc1cc(/C=c2/sc3nc4ccccc4n3c2=O)c(C)n1-c1ccccn1 | 3.6%
3 | Oc1ccc(-c2nc3ccccc3s2)cc1 | -198%
4 | O=C(Nc1cc(Cl)ccc1O)c1cc2n(n1)C(C(F)(F)F)CC(c1ccc3c(c1)OCO3)N2 (stereo unspecified) | 53.1% (active)
5 | CCC(=O)Nc1nnc(/C=C/c2ccccc2)s1 | -60.7%
6 | CN(c1cc(=O)n2ccccc2n1)C1CCCCC1 | -19.5%
7 | CCCCCCn1c(NCC)nc2c1c(=O)n(C)c(=O)n2C | 30%
8 | COc1cccc(N2CC(C(=O)Nc3nnc(SCCN4CCOCC4)s3)CC2=O)c1 (stereo unspecified) | 14.1%
9 | COc1ccc(-n2c(-c3ccc(Br)cc3)c[n+]3c2CCc2ccccc2-3)cc1 | 31.4%
10 | O=C(Nc1ccc(N2CCCC2)cc1)c1cc(Br)ccc1Cl | -11.7%
11 | CCOC(=O)CNC(=S)N(CCCN1CCN(C)CC1)Cc1cccs1 | -1.4%
12 | CC1CCc2c(sc(NC(=O)c3ccco3)c2C(=O)O)C1 (stereo unspecified) | 36.1%
13 | Cc1ccc(C(=O)N/N=C\c2ccc([N+](=O)[O-])o2)cn1 | 36%
14 | CC1(CC(=O)N/N=C/c2ccc(-c3ccc(C(=O)O)cc3)o2)OCCO1 | 17.9%
15 | CC1CCN(S(=O)(=O)c2ccc(S(=O)(=O)N3CCCC3)cc2)CC1 | -1.3%
16 | O=C(CNc1ccc(F)cc1)N/N=C/c1c(O)ccc2ccccc12 | 53.5% (active)
17 | COc1cc(/C=C2\SC(=O)N(CCN)C2=O)ccc1OS(=O)(=O)c1cc(C)ccc1C | -1.9%
18 | CC(C)(C)c1ccc(-n2ncc3c2CCCC3NC(=O)CN2CCCC2=O)cc1 (stereo unspecified) | 35.8%
19 | O=C(Nc1ccc2c(c1)OC1(CCCC1)O2)C1CC1 | -19.4%
20 | COc1ccc([N+](=O)[O-])c(S(=O)(=O)c2ccccc2)n1 | 29%
21 | N#CCSc1nc(Nc2ccc3c(c2)OCO3)c2ccccc2n1 | 22%
22 | Cc1cc(-c2ccccc2)nc(Cl)c1C#N | 17.2%
23 | O=C(CN1C(=O)c2ccccc2S1(=O)=O)c1ccc(O)c(O)c1 | 42.4%
24 | Cc1nn(-c2ccccc2Cl)c(Cl)c1/C=N/Nc1cccc(C(=O)O)c1 | -183%

Row | Compound | inhibition
25 | COc1ccc(NC(C)=O)cc1NC(=O)c1ccc2ccccc2c1 | -14.6%
26 | O=C(COc1ccccc1)Nc1cc(C(F)(F)F)ccc1N1CCCC1 | 24.5%
27 | COc1ccc2c(c1)N(C(=O)CN1C(=O)C3CCCCC3C1=O)C(C)(C)C=C2C (stereo unspecified) | -4.7%
28 | Cc1cc(C=C2C(=O)c3ccccc3C2=O)c(C)n1-c1cccc(C(=O)O)c1 | -11.1%
29 | CC(=O)Nc1ccccc1OCC(=O)N(Cc1ccccc1)C(C)C | 19.2%
30 | CCCc1ccc(-c2ccc(/C=C/C(=O)O)cc2)nc1 | 78.4% (active)
31 | Cc1ccc(SCC2(O)CCN(S(=O)(=O)c3ccc(Cl)cc3)CC2)cc1 | 17.7%
32 | CN(C1=C(NC(=O)c2ccccc2)C(=O)c2ccccc2C1=O)C1CCS(=O)(=O)C1 (stereo unspecified) | -12.3%
33 | COc1ccc(S(=O)(=O)Nc2cccc(S(=O)(=O)N3CCCCCC3)c2)cc1 | -4.9%
34 | CCN(CC(=O)N(CC(C)C)c1c(N)n(CC(C)C)c(=O)[nH]c1=O)Cc1nc2ccccc2c(=O)[nH]1 | 13.4%
35 | CCCN1C(=O)/C(=C/c2ccc(C)o2)SC1=Nc1ccc(OCC)cc1 | 1.9%
36 | CCOC(=O)N1CCN(C(=O)C2CCCN(c3ncnc4c3nc3n4CCCCC3)C2)CC1 (stereo unspecified) | 7.5%
37 | Cc1ccc(C(=O)c2cnc3ccccc3c2-c2ccccc2)cc1 | 50.7% (active)
38 | CN1CCN(c2ccc(-c3ccc4ccccc4n3)cc2)CC1 | 79.9% (active)
39 | COc1cc(/C=C2/SC(=O)NC2=O)ccc1OCc1ccccc1 | -9.8%
40 | CCCc1nc2ccccc2c(=O)n1CCc1ccccc1 | -5.9%
41 | CC1(C)C2CCC1(CS(=O)(=O)NC1CCCC1)C(=O)C2 (stereo unspecified) | 17.9%
42 | Cc1ccc(-c2nc(CS(=O)CC(=O)NCCCN3CCN(Cc4ccccc4)CC3)c(C)o2)cc1 (stereo unspecified) | 28.9%
43 | CC1CCCN(C(=O)c2nn(C)c3c2CSc2ccccc2-3)C1 (stereo unspecified) | 8%
44 | Brc1cc(Br)c2nc3c(cc2c1)CCC3 | 7.6%
45 | O=C(NC1CCCCCC1)C(=S)NC1CCCCC1 | -56.5%
46 | O=C1C=C(c2ccccc2)C[C@H](c2cccs2)[C@H]1n1cnc([N+](=O)[O-])c1 | 3.4%
47 | CCCn1c(=O)c(C(=O)Nc2cnccn2)c(O)c2ccccc21 | -10.4%
48 | COc1ccc(Oc2nc3c(c(=O)n(C)c(=O)n3C)n2C)cc1 | 26.2%

Row | Compound | inhibition
49 | NS(=O)(=O)c1ccc(CCNC(=O)c2cc(-c3ccc(Br)cc3)nc3ccccc23)cc1 | -18.4%
50 | Cc1cc(N2CCCC2)ccc1NC(=O)COc1cccc(C(F)(F)F)c1 | 60.3% (active)
51 | Cc1ccc(NC(=O)CSc2ccc3c(c2)OCCO3)c(O)c1 | 54.3% (active)
52 | Cc1cccc(NC(=O)COC(=O)C2C3CC4OC(=O)C2C4C3)c1C (stereo unspecified) | -27.4%
53 | CC1=C(C(=O)OCc2ccccc2)C(c2cccc([N+](=O)[O-])c2)NC(=O)N1CCCCCC(=O)O (stereo unspecified) | 10.6%
54 | CCCc1cc(=O)n2nc(N3CCC(C(=O)N4CCN(c5cccc(OC)c5)CC4)CC3)sc2n1 | 40.5%
55 | Cc1cc(C)c(C#N)c(SCc2nnc(-c3ccccc3[N+](=O)[O-])o2)n1 | -197%
56 | O=C(CC(Nc1ccccc1Cl)C(=O)O)c1ccccc1 (stereo unspecified) | -21.4%
57 | CCCSc1nnc(CSc2nc3ccccc3s2)n1-c1ccccc1 | 2.7%
58 | O=C(c1ccc(Sc2cccc(Cl)c2)c([N+](=O)[O-])c1)N1CCN(c2ccccn2)CC1 | 9.4%
59 | O=C(N/N=C/c1ccccc1O)C1CC(=O)N(c2ccc(Cl)cc2)C1 (stereo unspecified) | 47.3%
60 | COc1cc(/C=N/N2CCN(Cc3ccc(C)cc3)CC2)cc(OC)c1O | 2.5%
61 | CCC(C)[C@H](NC(=O)C1CC(=O)N(c2ccc(OC)cc2)C1)C(=O)N1CCCCC1 (stereo partly specified) | 12.9%
62 | CCCc1cc(C(=O)Nc2ccc(C(=O)c3ccc(F)cc3)cc2)n(C)n1 | 18.5%
63 | CCN1CCN(Cc2ccc(NC(=O)c3ccc(C)c(NC(=O)c4cccc5[nH]ccc45)c3)cc2C(F)(F)F)CC1 | -20.7%
64 | Cc1cc(C2=NNC(=Nc3ccccc3)SC2)c(C)n1C | -60.1%
65 | CCOC(=O)N1CCN(S(=O)(=O)N2CCCC(C(=O)NCCCN3CC(C)CC(C)C3)C2)CC1 (stereo unspecified) | -13.2%
66 | CCOC(=O)c1ccc(N2C(=O)C(CC(N)=O)N(NC(=O)c3cccc(F)c3)C2=S)cc1 (stereo unspecified) | 4.2%
67 | COCc1cc(C)nc(Nc2ccccc2OC)c1C#N | 3%
68 | N#CC(=C=[N-])c1nc2ccccc2nc1-[n+]1cccc(NC(=O)c2cccs2)c1 | 10%
69 | O=C(O)/C=C/c1ccc(OCc2cccc(F)c2)cc1 | -4.9%
70 | COc1cc(/C=N\n2cnnc2)ccc1OCC(=O)Nc1ccc(C)cc1 | 12.5%
71 | O=C(Nc1cccc([N+](=O)[O-])c1)Nc1ccc2c(c1)CCC2 | -35.7%
72 | CN1C=CC(=C2C(=O)c3ccccc3C2=O)C=C1 | -99%

Row | Compound | inhibition
73 | C/C(=N\NC(=O)NC1CCCCC1)c1ccco1 | -11.6%
74 | CCOC(=O)C1CCN(S(=O)(=O)c2c(C)n(C)c(=O)n(C)c2=O)CC1 | -0.5%
75 | C/C(Cn1nnc([N+](=O)[O-])n1)=N\NC(=O)c1cccc(Cl)c1 | 48.8%
76 | COc1ccc(-c2[nH]ncc2CN2CCN(c3ccccn3)CC2)c(OC)c1 | 11.3%
77 | CCOC(=O)C1=NN(c2ccccc2)C2C(=O)N(c3ccccc3OC)C(=O)C12 (stereo unspecified) | 21.2%
78 | Cc1cc(C)c(N=C2C(=O)Nc3ccccc32)c(C)c1 | 22.5%
79 | CC(C)(C)c1ccc(OC(=O)Nc2ccc(O)c(C(=O)O)c2)cc1 | 51.6% (active)
80 | Nc1ccc(-c2nc3c(Cl)cc(N)cc3[nH]2)cc1 | 55.1% (active)
81 | COc1ccc(CCC(=O)NNC(=O)c2cc(Cl)ccc2OC)cc1 | -4.6%
82 | Cc1ccc(-c2cn3cc(C)ccc3n2)cc1 | 71.8% (active)
83 | BrC(=C\c1ccccc1)/C=N/Nc1nc(N2CCOCC2)nc(N2CCOCC2)n1 | -54.1%
84 | COC(=O)c1ccc2nc(NC(=O)C(C)(C)C)sc2c1 | -3.1%
85 | CC1CCN(C(=O)Cn2c(=O)oc3ccccc32)CC1 | -2.3%
86 | COC(=O)C1CCN(C(=O)Cc2ccc(Br)cc2)CC1 | -8.4%
87 | CCCCn1c(-c2nn(C)c(C)c2Cl)n[nH]c1=S | 19.7%
88 | c1ccc2c(c1)nc(-c1ccncc1)n2CCNc1nc(CN2CCCCC2)cs1 | 18.5%
89 | CCCNC(=O)Cn1cnc2sc(C(=O)N3CCN(CCC)CC3)c(C)c2c1=O | 24.6%
90 | Nc1ncc(-c2ccccc2)c(-c2ccc(OCc3ccccc3)cc2O)n1 | 13.4%
91 | O=C(CCc1nc(-c2ccccc2F)no1)NCCN1CCOCC1 | 9.2%
92 | CC(C)CN1CCN(CCCc2ccccc2)C(CCO)C1 (stereo unspecified) | -35.5%
93 | O=C(CCSCc1cccc(Cl)c1)NCCC1=CCCCC1 | 12.1%
94 | O=C(NCc1ccccc1F)C1CCCN1C(=O)Nc1cccc(F)c1 (stereo unspecified) | -1.7%
95 | Cn1c(=O)c2c(nc(SCC(=O)O)n2Cc2cc3c(cc2Cl)OCO3)n(C)c1=O | 3%
96 | CCc1cccc(C)c1NC(=O)c1ccoc1C | 4.5%
